Compound activity as filed in PubChem.
Pf growth 48h: inhibits P. falciparum growth in the first generation, 48 h | 310,000 compounds, 5.9% hits | Potency, µM (doses to about 28.7 µM), inactives show top-dose activity change, negative = inhibition, hits mostly inhibitors | P. falciparum luciferase growth in erythrocytes, 48 h; note: % is set by controls: 0 for no effect and ±100 for the full control effect
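In quantitative HTS format, infected erythrocytes bearing luciferase-reporter parasites were treated for a single generation at 37 C. Luminescence after adding detection reagent served as the growth measure.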
Sm TGR block: blocks Schistosoma mansoni thioredoxin glutathione reductase; 360,000 compounds, 3% hits; purified TGR, DTNB reduction, TNB absorbance 405 nm; AID 485364; Q962Y6; Potency, µM (doses to about 114 µM), for the others: at the highest dose activity change, negative = inhibition, most hits filed as inhibitors; note: % is set by controls: 0 for no effect and ±100 for the full control effect; nearly all actives have a fitted effect of over 60% in size
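TGR 20 nM + NADPH 100 uM (dispensed conc.), cpd preinc 15 min RT; start with NADPH (500 uM addition) then DTNB (15 mM addition). Kinetic TNB absorbance, 405 nm filter. Four-parameter Hill fit across titration.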
Pf growth 96h: inhibits malaria parasite growth, 96 h; 320,000 compounds, 6.9% hits; Potency, µM (highest dose often 28.7 µM), without a hit: at the highest dose activity change, negative = inhibition, actives largely listed as inhibitors; P. falciparum luciferase reporter growth, 96 h; note: % is set by controls: 0 for no effect and ±100 for the full control effect
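Luminescence readout: decreased luciferase signal marks inhibited growth of reporter-expressing P. falciparum in infected red cells (2% hematocrit, 0.05% parasitemia final), exposed to compound two generations (96 h, 37 C, 5% CO2).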
SARS PLP yeast: inhibitors of SARS-CoV papain-like protease in yeast | S. cerevisiae expressing SARS-CoV PLpro, growth rescue | 330,000 compounds, 0.19% hits | Potency, µM (top dose mostly 32.9 µM), for inactives: at the top dose activity, positive = growth rescue, actives largely listed as activators; calls by dose curve; note: 0% is about no effect; nearly all actives have a fitted effect of over 55% in size
AmpC inh no detg: AmpC beta-lactamase inhibition without detergent | P00811 | AmpC nitrocefin hydrolysis, absorbance 480 nm, 0.0001% Triton | Potency, µM (titrated, usually from 57.1 µM), for inactives: top-dose activity change, negative = inhibition, usual class: inhibitors | 330,000 compounds, 0.52% hits | AID 485341;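 note: plate controls were no compound for no effect and no enzyme for full effect; nearly all actives have a fitted effect of over 20% in size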
Target sequence (P00811 whole entry, looked up): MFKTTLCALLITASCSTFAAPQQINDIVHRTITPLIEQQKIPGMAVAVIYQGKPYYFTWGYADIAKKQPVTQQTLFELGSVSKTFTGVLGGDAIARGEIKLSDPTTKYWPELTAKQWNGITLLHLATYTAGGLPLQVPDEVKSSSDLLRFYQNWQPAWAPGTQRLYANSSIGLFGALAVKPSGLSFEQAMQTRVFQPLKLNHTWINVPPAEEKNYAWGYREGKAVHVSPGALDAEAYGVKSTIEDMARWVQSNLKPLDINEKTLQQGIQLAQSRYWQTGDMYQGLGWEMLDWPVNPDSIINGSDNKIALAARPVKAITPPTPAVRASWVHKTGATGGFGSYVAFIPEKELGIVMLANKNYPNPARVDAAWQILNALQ
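20 mM phosphate pH 7.0 + 0.01% (detergent screen) or 0.0001% Triton X-100; 5.3 nM AmpC reagent; cpd preinc 15 min RT; nitrocefin (800 uM stock) to start; A480 q20 s × 4 min; Activity was normalised to no-enzyme and no-compound control wells.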
AmpC detergent: AmpC beta-lactamase inhibition with detergent present. 370,000 compounds, 0.041% hits. Potency, µM (series often up to 114 µM), for the others: top-dose activity change, negative = inhibition, hits mostly inhibitors. AmpC hydrolysis of nitrocefin, absorbance 480 nm, 0.01% Triton;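 note: 0% = no-compound wells and -100% = no-enzyme wells; nearly all actives have a fitted effect of over 25% in size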
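AmpC (5.3 nM in the dispensed reagent) in 20 mM phosphate pH 7.0 with 0.01% (detergent screen) or 0.0001% Triton X-100 was preincubated with compounds for 15 min at room temperature. Nitrocefin was then added from an 800 uM solution, and hydrolysis was followed at 480 nm.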
* hit, by the source's call; ? = inconclusive; nt = not tested or not shown. Only some compounds are listed: those with a hit (about 12% of all), similar ones and a draw of the others. Unless noted, calls come from the whole dose curve; as a rule, active = well fitted curve in the direction sought with a large enough effect; inconclusive = small, poorly fitted or top-dose-only effect, or another doubt; inactive = no such curve, though single readings can be large; an effect the other way counts as inactive or inconclusive. Potency is the fitted concentration of half-maximal effect.

SMILES	Pf growth 48h	Sm TGR block	Pf growth 96h	SARS PLP yeast	AmpC inh no detg	AmpC detergent
COCCNC(=S)N(CCc1c(C)[nH]c2ccc(C)cc12)Cc1cc(OC)c(OC)c(OC)c1	?	-10%	9.3µM*	9%	277%	-8%
COc1cc(CC(=O)NCc2ccc3c(c2)OCO3)cc(OC)c1OC	-21%	-31%	nt	3%	-16%	-6%
C=CCc1ccccc1OCC(=O)NNC(=S)NCc1ccccc1	37%	8%	10µM*	11%	-22%	6%
Cc1ccc(Cl)cc1NC(=O)Nc1nnc(N2CCCC(C)C2)s1 (stereo not drawn)	nt	27%	nt	nt	nt	14%
Fc1ccccc1COc1ccc(Br)cc1CNCc1ccncc1	nt	0%	12µM*	-31%	73%	-8%
C/C=C(\C)C(=O)N[C@@H](c1ccccc1)[C@@H](O)C(=O)O[C@H]1C[C@@]2(O)[C@@H](OC(=O)c3ccccc3)C3[C@](C)(C(=O)[C@H](O)C(=C1C)C2(C)C)[C@@H](O)C[C@H]1OC[C@@]31OC(C)=O (stereo partly drawn)	0.066µM*	3%	0.074µM*	?	375%	1%
COC(=O)[C@@H]1CCCN1C(=O)CCc1nnc(C2CCCCC2)o1	24%	-8%	17µM*	0%	-4%	-6%
CC1CCN(S(=O)(=O)c2ccc(F)c(C(=O)O)c2)CC1	?	0%	-25%	11%	-14%	-15%
Cc1cc(=O)n2c3c(sc2n1)C(=O)N(Cc1ccccc1)C3=O	-4%	1.1µM*	nt	-13%	-22%	-10%
NC(=O)C1CCCN(C(=O)CCC(=O)c2cccs2)C1 (stereo not drawn)	nt	nt	nt	5%	-17%	nt
Cc1ccc2c(c1)-c1onc(C(=O)N3CCN(c4cc(Cl)ccc4C)CC3)c1CO2	nt	2%	nt	nt	nt	12%
CCN1CCN(c2c(S(=O)(=O)c3ccc(C)c(C)c3)cnc3cc(OC)c(OC)cc23)CC1	nt	-2%	nt	nt	nt	-4%
Cc1cc(Cl)ccc1NC(=O)CN1C(=O)CSc2ccc(S(=O)(=O)N(C)C)cc21	nt	7%	nt	nt	nt	4%
Cc1sc2ncnc(Sc3ccccc3C(=O)Nc3ccc(Br)cc3)c2c1C	9.3µM*	0%	6.6µM*	-39%	38%	-1%
COC(=O)c1ccc(/C=C/c2c(-c3ccc(OC)cc3)oc3ccc(N4CCOCC4)cc23)cc1	?	0%	3.7µM*	1%	-5%	-15%
COc1ccc(N(CC(=O)NCCc2ccc(C)cc2)S(=O)(=O)c2c(C)noc2C)cc1	-5%	5%	19%	-2%	89%	0%
Cc1c(C(=O)Nc2nc(-c3ccc(F)cc3)ns2)oc2ccc(Cl)cc12	nt	4%	nt	nt	nt	26%
CCOc1ccc(-c2nnc(SCC(=O)Oc3ccccc3)o2)cc1	nt	-10%	nt	nt	nt	3%
CN(C(=O)CCl)C1CCCc2ccccc21 (stereo not drawn)	?	11µM*	?	-1%	-19%	-7%
COc1ccc(N/N=C(\C#N)C(N)=O)cc1	20%	-16%	47%	-78%	-6%	-6%
CCN(CC1COc2ccccc2O1)C(=O)c1ccc(Cl)c(S(=O)(=O)N2CC(C)OC(C)C2)c1 (stereo not drawn)	?	2%	-25%	4%	150%	?
COc1ccc(C(C(=O)NCC2CCCO2)N(C(=O)CNC(=O)c2cccs2)c2ccc(C(C)=O)cc2)cc1OC (stereo not drawn)	12µM*	nt	?	0%	116%	2%
COc1ccc(C)cc1NC(=O)c1c(C(=O)Nc2cccc(C)c2C)sc2nc(C)cc(=O)n12	nt	-35%	nt	nt	nt	-2%
CC(CO)Nc1nc(SCc2ccccc2)nc2sc3c(c12)CCC3 (stereo not drawn)	?	-30%	7.4µM*	-33%	-8%	-1%
Cn1c(=O)oc2cc(S(=O)(=O)N3CCC(N4CCCCC4)CC3)ccc21	37%	0%	-5%	2%	-3%	-3%
SMILES	Pf growth 48h	Sm TGR block	Pf growth 96h	SARS PLP yeast	AmpC inh no detg	AmpC detergent
C=CC[n+]1c(-c2ccccc2)csc1NC(C)(C)C	10µM*	-6%	15µM*	1%	-22%	-15%
CC(=O)CSc1ccc(-c2nc3ccccc3[nH]2)cn1	75%	-7%	8.3µM*	-14%	-34%	-18%
COc1ccc(CC(=O)NC(c2ccccc2)c2ccc(C)cc2)c(OC)c1 (stereo not drawn)	10µM*	-2%	?	4%	-3%	2%
CCOC(=O)Cn1c(=O)cc(C(F)(F)C(F)(F)F)c2c(C)nn(CC)c21	nt	8%	nt	nt	nt	13%
O=C(NC12CC3CC(CC(C3)C1)C2)OCCNC1CCCCC1	?	11%	10µM*	0%	10%	-5%
Cn1c(NC(=O)/C=C/c2ccco2)cc(=O)n(C)c1=O	2%	28µM*	25%	-18%	-42%	-20%
O=C(NC(Cc1ccccc1)C(=O)N1CCN(c2ccccc2O)CC1)c1ccccc1 (stereo not drawn)	8.3µM*	-1%	6.6µM*	-1%	-7%	-13%
COc1cc([C@@H]2c3cc4c(cc3[C@@H](NC3CCN(Cc5ccccc5)CC3)[C@H]3COC(=O)[C@H]23)OCO4)cc(OC)c1O	0.74µM*	-28%	0.17µM*	-5%	87%	0%
O=C(Cn1c(=O)oc2cc(S(=O)(=O)N3CCCC3)ccc21)NC1CCCc2ccccc21 (stereo not drawn)	?	-1%	22%	3%	10µM*	?
Cc1sc2ncnc(Sc3ccccc3C(=O)Nc3ccc(C#N)cc3)c2c1C	10µM*	6%	?	-8%	-24%	-6%
COc1cccc(NC(=S)N(CCc2c(C)[nH]c3ccc(C)cc23)Cc2cccs2)c1	?	-8%	?	-3%	0%	-5%
COc1ccc(N(CC(=O)NCc2ccc(F)cc2)S(=O)(=O)c2c(C)noc2C)cc1	5%	-6%	10µM*	-2%	14%	-12%
CCOC(=O)N1CCC(NC(=O)c2ccc3c(c2)N(Cc2cccc(C)c2)C(=O)c2ccccc2S3(=O)=O)CC1	nt	1%	nt	nt	nt	16%
Cc1ccc(C(=O)O/N=C(\N)c2cccc([N+](=O)[O-])c2)cc1	134%	0%	142%	-11%	-23%	-10%
C/C=C(\C)C(=O)N[C@@H](c1ccccc1)[C@@H](O)C(=O)O[C@H]1C[C@@]2(O)[C@@H](OC(=O)c3ccccc3)C3[C@](C)(C(=O)[C@H](OC(C)=O)C(=C1C)C2(C)C)[C@@H](O)C[C@H]1OC[C@@]31OC(C)=O (stereo partly drawn)	?	4%	0.033µM*	0%	197%	-8%
Cc1ccc(N(Cc2ccccc2)C(=O)c2ccc(F)c(S(=O)(=O)N3CCOCC3)c2)cc1	?	9%	?	-2%	-6%	?
CC(C)[C@H](N[C@@H](C)c1ccccc1)c1c(O)ccc2ccccc12	2.9µM*	-15%	?	4%	-18%	?
COc1cc(O)c(/C=N/NC(=O)c2ccncc2)c(OC)c1[N+](=O)[O-]	3%	1%	?	12%	-4%	4%
